Assay results taken from ChEMBL document CHEMBL2218924, “A broad activity screen in support of a chemogenomic map for kinase signalling research and drug discovery” (Biochem J, 2013).

Experiments:
[1] = target: T1, Ephrin type-A receptor 3 (Homo sapiens) (UniProt P29320); details: at 10 µM
T1 sequence (whole entry): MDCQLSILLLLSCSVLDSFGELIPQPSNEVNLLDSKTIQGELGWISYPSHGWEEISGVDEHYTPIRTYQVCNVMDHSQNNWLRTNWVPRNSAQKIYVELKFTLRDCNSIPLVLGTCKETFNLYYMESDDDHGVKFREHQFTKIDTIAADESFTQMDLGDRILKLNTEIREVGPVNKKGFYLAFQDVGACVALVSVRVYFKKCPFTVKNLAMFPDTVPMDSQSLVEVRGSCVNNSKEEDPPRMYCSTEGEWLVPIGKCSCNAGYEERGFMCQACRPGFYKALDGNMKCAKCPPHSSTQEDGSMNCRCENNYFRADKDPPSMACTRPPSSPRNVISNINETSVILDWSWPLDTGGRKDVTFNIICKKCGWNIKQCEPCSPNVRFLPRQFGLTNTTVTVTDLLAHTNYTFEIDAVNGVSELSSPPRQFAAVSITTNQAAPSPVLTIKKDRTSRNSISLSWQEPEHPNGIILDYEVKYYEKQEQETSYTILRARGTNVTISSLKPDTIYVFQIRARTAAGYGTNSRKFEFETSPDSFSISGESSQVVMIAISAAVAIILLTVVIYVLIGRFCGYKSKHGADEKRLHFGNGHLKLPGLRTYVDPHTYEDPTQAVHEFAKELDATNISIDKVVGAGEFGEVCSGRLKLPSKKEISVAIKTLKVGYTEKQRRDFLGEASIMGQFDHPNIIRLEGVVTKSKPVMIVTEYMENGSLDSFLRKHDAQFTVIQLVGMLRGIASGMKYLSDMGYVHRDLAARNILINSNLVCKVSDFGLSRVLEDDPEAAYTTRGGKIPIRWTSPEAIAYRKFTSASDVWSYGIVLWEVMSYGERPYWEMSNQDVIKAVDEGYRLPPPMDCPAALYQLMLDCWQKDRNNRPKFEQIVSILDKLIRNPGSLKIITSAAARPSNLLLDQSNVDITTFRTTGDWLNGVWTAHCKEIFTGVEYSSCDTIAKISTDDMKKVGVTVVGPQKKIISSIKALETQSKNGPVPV

[2] = target: Ephrin type-A receptor 4 (Homo sapiens) (UniProt P54764); details: at 1 µM
Sequence of Ephrin type-A receptor 4 (Homo sapiens) (P54764 whole entry): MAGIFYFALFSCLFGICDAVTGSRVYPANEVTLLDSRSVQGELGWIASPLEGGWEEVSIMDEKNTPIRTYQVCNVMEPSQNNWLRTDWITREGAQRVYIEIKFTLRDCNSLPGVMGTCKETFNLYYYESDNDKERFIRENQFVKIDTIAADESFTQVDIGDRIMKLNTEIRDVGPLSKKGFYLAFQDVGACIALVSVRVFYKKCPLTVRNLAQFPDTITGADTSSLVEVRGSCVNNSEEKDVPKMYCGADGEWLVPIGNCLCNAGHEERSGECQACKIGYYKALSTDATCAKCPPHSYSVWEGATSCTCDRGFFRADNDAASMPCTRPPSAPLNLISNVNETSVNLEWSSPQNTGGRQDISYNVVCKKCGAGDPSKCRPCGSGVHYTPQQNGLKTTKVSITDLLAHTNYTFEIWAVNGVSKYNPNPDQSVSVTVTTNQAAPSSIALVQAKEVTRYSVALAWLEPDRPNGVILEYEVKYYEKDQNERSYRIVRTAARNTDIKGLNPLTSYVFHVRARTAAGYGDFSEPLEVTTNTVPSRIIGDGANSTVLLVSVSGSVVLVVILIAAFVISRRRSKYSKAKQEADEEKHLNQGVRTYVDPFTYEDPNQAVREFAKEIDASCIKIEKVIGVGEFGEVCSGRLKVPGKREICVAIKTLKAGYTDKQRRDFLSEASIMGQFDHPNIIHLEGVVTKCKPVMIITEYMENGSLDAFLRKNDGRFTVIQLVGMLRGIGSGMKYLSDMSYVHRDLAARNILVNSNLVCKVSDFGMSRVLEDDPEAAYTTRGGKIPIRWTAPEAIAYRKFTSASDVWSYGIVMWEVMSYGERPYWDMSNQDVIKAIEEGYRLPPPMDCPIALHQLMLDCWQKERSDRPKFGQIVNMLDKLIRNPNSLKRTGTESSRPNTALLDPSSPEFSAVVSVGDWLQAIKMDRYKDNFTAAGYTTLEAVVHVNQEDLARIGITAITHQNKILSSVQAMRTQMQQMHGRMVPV

[3] = target: Ephrin type-A receptor 4 (Homo sapiens) (UniProt P54764); details: at 10 µM
[4] = target: Ephrin type-A receptor 5 (Homo sapiens) (UniProt P54756); details: at 1 µM
Sequence of Ephrin type-A receptor 5 (Homo sapiens) (P54756 whole entry): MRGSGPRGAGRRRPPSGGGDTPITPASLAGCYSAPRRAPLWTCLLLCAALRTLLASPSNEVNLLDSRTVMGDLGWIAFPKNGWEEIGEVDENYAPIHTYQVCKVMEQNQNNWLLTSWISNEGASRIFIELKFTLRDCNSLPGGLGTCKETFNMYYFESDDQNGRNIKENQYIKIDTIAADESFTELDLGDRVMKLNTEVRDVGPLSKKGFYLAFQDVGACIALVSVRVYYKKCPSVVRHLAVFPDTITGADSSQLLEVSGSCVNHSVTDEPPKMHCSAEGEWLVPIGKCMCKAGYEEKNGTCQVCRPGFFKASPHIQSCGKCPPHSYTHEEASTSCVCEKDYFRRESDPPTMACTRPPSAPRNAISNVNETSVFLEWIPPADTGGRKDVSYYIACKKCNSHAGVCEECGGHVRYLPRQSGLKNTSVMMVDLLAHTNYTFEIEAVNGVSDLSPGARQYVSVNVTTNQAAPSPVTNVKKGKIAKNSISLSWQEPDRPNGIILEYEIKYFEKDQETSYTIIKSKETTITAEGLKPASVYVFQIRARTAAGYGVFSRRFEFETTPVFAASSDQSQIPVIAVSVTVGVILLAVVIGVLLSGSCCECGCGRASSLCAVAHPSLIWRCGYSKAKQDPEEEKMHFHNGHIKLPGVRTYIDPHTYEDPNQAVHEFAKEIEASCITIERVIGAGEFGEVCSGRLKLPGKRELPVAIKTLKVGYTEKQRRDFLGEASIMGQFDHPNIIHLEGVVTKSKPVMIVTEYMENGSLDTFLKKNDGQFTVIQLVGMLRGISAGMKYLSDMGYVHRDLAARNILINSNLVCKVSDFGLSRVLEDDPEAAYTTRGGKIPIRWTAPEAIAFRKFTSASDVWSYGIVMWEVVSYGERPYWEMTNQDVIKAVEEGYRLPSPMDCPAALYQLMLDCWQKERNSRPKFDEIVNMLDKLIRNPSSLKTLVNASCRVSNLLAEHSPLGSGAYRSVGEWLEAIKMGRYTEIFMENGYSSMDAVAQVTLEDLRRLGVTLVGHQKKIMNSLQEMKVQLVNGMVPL

[5] = target: Ephrin type-A receptor 5 (Homo sapiens) (UniProt P54756); details: at 10 µM
[6] = target: Ephrin type-A receptor 7 (Homo sapiens) (UniProt Q15375); details: at 1 µM
Sequence of Ephrin type-A receptor 7 (Homo sapiens) (Q15375 28-998 limits assumed): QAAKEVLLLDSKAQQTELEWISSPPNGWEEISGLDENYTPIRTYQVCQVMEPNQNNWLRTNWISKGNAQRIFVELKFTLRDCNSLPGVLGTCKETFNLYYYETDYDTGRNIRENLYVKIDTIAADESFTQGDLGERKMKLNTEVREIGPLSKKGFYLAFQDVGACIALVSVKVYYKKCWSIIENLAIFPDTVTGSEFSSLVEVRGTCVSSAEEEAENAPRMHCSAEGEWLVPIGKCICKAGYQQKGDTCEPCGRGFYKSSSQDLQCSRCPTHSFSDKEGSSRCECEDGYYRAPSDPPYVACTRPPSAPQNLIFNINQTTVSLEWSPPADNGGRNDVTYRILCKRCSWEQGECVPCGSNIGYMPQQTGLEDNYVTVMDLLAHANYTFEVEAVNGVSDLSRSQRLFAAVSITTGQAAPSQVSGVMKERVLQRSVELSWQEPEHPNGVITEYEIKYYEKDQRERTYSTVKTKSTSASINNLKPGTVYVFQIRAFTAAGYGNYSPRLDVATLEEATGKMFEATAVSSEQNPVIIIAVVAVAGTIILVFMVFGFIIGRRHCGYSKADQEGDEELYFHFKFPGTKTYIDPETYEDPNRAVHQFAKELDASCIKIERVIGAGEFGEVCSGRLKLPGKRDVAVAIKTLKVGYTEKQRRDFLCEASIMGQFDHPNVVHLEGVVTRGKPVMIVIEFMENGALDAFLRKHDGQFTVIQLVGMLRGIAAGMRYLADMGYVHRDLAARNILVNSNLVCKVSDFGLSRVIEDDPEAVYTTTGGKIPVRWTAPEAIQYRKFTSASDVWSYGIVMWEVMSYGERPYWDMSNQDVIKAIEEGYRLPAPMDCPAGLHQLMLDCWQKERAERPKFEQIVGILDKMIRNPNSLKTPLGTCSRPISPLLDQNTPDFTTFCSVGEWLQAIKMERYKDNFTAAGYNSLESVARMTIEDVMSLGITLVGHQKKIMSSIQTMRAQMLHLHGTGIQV

[7] = target: Ephrin type-A receptor 7 (Homo sapiens) (UniProt Q15375); details: at 10 µM
[8] = target: T2, Ephrin type-A receptor 8 (Homo sapiens) (UniProt P29322); details: at 1 µM
T2 sequence (whole entry): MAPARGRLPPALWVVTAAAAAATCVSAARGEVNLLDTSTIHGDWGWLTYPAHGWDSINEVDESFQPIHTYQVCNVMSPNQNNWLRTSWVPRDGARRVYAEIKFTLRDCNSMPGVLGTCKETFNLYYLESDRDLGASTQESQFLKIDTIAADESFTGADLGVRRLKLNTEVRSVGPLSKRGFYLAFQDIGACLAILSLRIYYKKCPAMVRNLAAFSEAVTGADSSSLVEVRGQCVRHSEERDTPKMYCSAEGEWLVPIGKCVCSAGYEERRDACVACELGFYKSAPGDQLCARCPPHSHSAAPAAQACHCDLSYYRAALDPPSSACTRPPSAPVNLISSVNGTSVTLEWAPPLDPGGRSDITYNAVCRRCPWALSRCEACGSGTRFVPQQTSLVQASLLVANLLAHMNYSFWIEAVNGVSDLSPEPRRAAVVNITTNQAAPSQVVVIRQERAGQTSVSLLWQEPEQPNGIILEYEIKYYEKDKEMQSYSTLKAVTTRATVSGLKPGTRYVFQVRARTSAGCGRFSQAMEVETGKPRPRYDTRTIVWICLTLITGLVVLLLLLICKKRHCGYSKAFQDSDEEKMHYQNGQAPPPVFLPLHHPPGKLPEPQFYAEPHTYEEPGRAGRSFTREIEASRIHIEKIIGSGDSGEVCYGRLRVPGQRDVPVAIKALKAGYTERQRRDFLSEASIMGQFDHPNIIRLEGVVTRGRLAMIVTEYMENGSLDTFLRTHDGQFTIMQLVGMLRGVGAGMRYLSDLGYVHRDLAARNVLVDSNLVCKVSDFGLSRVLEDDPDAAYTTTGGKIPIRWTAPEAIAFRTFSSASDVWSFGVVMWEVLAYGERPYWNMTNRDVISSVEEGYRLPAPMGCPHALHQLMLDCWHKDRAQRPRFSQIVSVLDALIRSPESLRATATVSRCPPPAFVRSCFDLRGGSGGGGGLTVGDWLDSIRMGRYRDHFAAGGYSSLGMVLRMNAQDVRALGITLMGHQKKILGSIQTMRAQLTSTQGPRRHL

[9] = target: T2, Ephrin type-A receptor 8 (Homo sapiens); details: at 10 µM
[10] = target: T3, Ephrin type-B receptor 1 (Homo sapiens) (UniProt P54762); details: at 1 µM
T3 sequence (whole entry): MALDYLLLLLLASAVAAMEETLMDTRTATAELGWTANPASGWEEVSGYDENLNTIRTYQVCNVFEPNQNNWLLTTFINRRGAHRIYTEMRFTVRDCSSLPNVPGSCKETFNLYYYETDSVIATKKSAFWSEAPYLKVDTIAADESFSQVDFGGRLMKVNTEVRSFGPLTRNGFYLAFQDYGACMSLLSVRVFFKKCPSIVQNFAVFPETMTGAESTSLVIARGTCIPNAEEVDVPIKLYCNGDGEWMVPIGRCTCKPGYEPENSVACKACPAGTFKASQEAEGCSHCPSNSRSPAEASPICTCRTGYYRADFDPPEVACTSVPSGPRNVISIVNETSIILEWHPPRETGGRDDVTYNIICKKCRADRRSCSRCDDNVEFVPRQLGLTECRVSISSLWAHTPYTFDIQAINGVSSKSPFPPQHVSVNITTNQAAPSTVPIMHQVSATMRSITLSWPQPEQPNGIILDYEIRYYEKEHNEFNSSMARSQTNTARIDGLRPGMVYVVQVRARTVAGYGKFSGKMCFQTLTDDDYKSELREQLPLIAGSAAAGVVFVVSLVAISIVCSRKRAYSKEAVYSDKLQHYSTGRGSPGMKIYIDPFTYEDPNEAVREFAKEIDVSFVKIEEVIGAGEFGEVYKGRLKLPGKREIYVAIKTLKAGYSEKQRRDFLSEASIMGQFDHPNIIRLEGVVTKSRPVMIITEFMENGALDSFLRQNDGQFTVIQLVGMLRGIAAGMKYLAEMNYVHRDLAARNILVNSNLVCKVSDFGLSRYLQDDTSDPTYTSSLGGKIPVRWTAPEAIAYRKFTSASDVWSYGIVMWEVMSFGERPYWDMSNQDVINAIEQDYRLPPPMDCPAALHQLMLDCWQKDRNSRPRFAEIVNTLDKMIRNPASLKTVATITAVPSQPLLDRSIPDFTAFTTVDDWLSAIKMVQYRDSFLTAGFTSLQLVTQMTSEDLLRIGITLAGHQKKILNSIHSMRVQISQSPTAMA

[11] = target: T3, Ephrin type-B receptor 1 (Homo sapiens); details: at 10 µM
[12] = target: T4, Ephrin type-B receptor 2 (Homo sapiens) (UniProt P29323); details: at 1 µM
T4 sequence (whole entry): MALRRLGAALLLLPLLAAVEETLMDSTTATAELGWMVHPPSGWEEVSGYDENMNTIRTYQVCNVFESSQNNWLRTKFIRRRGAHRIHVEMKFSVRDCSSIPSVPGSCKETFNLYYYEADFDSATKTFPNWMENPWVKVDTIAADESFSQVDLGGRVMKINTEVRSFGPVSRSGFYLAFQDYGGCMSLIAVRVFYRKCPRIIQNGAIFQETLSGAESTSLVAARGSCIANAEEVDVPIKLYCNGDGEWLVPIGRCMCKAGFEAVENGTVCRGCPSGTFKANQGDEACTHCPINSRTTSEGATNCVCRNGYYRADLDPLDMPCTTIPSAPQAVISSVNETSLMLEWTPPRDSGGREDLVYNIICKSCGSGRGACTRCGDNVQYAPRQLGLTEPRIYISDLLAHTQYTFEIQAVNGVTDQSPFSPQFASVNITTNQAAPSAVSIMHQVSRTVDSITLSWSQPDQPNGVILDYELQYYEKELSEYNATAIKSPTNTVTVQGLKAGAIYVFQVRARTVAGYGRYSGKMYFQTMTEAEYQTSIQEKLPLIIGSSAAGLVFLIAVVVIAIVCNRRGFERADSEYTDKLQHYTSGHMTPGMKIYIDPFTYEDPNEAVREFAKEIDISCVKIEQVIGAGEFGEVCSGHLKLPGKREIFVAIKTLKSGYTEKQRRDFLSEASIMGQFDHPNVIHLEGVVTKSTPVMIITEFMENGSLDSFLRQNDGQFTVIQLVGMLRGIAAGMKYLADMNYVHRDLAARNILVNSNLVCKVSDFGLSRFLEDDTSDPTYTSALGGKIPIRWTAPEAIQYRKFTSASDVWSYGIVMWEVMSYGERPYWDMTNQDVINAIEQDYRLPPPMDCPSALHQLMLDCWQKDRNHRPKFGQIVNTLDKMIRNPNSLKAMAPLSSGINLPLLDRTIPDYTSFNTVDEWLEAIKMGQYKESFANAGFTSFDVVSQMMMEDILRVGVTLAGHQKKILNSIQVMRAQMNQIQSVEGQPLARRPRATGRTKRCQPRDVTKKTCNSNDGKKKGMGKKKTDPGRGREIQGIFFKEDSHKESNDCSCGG

[13] = target: T4, Ephrin type-B receptor 2 (Homo sapiens); details: at 10 µM
[14] = target: T5, Ephrin type-B receptor 3 (Homo sapiens) (UniProt P54753); details: at 1 µM
T5 sequence (whole entry): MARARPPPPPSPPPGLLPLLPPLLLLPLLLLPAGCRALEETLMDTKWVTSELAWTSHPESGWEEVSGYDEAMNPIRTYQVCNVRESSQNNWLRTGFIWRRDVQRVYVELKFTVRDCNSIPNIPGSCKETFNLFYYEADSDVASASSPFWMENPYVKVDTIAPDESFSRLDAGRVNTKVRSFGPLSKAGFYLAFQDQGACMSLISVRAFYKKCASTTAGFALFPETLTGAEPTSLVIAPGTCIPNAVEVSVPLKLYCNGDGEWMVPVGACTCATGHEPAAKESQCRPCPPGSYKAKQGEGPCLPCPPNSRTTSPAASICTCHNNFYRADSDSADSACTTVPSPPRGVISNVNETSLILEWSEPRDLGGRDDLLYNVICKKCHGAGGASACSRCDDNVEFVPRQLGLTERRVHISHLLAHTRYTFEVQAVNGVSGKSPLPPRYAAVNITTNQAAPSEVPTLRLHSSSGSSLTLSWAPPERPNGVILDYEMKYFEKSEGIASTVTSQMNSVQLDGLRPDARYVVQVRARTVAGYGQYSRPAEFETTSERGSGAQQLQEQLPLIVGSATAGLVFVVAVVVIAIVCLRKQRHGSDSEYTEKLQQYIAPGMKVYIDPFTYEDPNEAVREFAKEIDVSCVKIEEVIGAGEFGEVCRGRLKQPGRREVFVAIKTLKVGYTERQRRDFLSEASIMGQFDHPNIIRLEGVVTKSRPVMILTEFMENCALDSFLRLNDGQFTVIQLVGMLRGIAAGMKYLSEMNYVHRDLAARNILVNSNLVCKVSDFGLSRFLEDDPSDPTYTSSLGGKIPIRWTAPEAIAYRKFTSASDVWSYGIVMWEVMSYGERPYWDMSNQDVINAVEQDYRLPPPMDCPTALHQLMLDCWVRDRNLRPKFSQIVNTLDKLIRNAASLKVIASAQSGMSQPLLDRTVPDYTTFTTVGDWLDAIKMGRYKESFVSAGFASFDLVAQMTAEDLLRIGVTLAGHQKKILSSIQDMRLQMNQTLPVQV

[15] = target: T5, Ephrin type-B receptor 3 (Homo sapiens); details: at 10 µM
[16] = target: T6, Ephrin type-B receptor 4 (Homo sapiens) (UniProt P54760); details: at 1 µM
T6 sequence (whole entry): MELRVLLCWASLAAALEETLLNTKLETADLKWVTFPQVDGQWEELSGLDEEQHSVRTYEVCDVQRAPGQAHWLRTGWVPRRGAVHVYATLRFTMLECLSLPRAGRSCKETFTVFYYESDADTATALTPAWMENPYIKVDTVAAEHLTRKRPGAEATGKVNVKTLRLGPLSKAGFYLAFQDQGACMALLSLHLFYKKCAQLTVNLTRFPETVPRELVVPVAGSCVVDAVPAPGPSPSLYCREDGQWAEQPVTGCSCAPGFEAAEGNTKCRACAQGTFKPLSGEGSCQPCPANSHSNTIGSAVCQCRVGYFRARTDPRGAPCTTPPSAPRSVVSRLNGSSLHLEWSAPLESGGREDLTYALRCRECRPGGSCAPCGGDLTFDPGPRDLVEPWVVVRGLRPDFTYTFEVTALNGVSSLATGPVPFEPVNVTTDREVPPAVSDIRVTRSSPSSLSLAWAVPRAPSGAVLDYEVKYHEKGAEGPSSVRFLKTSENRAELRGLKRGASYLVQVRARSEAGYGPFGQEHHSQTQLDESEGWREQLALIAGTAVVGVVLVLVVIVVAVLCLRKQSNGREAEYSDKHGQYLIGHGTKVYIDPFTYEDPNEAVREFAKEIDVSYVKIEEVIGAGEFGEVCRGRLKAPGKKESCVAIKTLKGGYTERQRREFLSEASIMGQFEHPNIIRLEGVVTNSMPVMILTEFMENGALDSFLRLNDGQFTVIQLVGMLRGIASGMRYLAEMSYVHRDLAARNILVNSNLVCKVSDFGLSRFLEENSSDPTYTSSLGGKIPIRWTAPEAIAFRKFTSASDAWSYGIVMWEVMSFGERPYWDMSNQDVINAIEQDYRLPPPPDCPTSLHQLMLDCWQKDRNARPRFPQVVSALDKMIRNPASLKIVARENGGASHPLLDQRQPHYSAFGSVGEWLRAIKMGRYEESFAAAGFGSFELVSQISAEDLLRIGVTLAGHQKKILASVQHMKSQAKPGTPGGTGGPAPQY

[17] = target: T6, Ephrin type-B receptor 4 (Homo sapiens); details: at 10 µM
[18] = target: Receptor tyrosine-protein kinase erbB-4 (Homo sapiens) (UniProt Q15303); details: at 1 µM
Sequence of Receptor tyrosine-protein kinase erbB-4 (Homo sapiens) (Q15303 whole entry): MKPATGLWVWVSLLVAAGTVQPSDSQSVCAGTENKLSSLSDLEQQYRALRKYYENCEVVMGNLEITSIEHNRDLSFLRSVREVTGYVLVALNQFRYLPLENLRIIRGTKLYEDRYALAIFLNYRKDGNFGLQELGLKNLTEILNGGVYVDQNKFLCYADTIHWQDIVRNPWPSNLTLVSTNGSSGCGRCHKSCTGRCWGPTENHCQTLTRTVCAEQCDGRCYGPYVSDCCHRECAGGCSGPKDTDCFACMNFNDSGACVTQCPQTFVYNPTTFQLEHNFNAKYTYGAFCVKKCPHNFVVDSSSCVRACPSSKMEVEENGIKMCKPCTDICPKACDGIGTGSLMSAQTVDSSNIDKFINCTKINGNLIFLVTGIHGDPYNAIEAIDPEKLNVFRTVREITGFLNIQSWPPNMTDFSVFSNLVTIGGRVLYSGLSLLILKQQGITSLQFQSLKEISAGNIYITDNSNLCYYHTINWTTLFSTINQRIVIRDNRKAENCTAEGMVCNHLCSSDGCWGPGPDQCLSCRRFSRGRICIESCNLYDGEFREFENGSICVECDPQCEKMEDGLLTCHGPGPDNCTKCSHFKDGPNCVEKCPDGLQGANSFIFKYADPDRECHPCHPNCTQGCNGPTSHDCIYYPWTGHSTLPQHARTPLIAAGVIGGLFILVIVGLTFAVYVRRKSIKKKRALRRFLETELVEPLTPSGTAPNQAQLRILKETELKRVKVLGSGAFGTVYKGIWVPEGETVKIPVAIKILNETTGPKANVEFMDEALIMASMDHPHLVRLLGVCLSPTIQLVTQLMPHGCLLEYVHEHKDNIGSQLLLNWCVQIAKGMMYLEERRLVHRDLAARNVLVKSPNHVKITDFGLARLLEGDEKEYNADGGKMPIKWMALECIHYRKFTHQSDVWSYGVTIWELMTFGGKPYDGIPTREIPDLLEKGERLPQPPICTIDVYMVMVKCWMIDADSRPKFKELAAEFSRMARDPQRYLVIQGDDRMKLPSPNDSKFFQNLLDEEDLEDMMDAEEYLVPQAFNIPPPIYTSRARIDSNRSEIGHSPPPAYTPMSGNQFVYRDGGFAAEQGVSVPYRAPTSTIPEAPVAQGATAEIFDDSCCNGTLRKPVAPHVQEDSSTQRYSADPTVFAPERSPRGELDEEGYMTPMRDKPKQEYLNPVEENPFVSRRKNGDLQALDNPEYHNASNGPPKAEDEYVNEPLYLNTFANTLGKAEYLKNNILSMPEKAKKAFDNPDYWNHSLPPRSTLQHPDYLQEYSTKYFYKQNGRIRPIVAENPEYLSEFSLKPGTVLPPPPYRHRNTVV

[19] = target: Receptor tyrosine-protein kinase erbB-4 (Homo sapiens) (UniProt Q15303); details: at 10 µM
[20] = target: Focal adhesion kinase 1 (Homo sapiens) (UniProt Q05397); details: at 1 µM

CCOc1cc2ncnc(Nc3cccc(Br)c3)c2cc1OCC
residual activity [1]: 22%
residual activity [2]: 86%
residual activity [3]: 31%
residual activity [4]: 50%
residual activity [5]: 9%
residual activity [6]: 48%
residual activity [7]: 7%
residual activity [8]: 54%
residual activity [9]: 20%
residual activity [10]: 48%
residual activity [11]: 5%
residual activity [12]: 46%
residual activity [13]: 0%
residual activity [14]: 108% (inactive)
residual activity [15]: 126%
residual activity [16]: 19%
residual activity [17]: -1%
residual activity [18]: 10%
residual activity [19]: -4%
residual activity [20]: 139%
